What all share (details): concentration: 1 μM, replicates: in singlicate; n = 1
For assay [1], the system named is MYLK4.
Assay [2] concerns MYLK.
Assay [3] has as its system MYO3A.
The subject of assay [4] is MYO3B.
Assay [5] deals with T1, NDR1.
T1 construct: gene STK38

Assay [6] deals with NDR2.
Assay [7] relates to NEK10.
In assay [8] the test system is NEK11.
Assay [9] relates to NEK1.
Assay [10] has as its system NEK2.
In assay [11] the test system is NEK3.
The test system of assay [12] is NEK4.
The subject of assay [13] is NEK5.
The subject of assay [14] is NEK6.
Assay [15] concerns NEK7.
Assay [16] deals with NEK9.
The subject of assay [17] is T2, NIK.
T2 construct: gene MAP3K14

The test system of assay [18] is T3, NIM1.
T3 construct: gene MGC42105

In assay [19] the test system is NLK.
Assay [20] deals with T4, OSR1.
T4 construct: gene OXSR1
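Further: KINOMEscan kinase panel screen.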

As for `Fc1ccc(Nc2nccc(-c3c(-c4ccc(Cl)cc4)nn4ncccc34)n2)cc1F` [GW829058], the “%Inh” value was determined as 0% in assay [1]; 38% in assay [2]; 15% in assay [3]; 21% in assay [4]; 24% in assay [5]; 28% in assay [6]. In addition, the “%Inh” value in [7] is 19%; in [8] it was 25%; in assay [9], 17%; in assay [10], 16%; in [11], 11%; in assay [12] it was 8%. Further, the “%Inh” value in [13] is given as 13%; in assay [14], 21%; in assay [15] it was 0%; in assay [16], 5%; in assay [17], 43%; in assay [18], 34%. For the same molecule, the “%Inh” value came to 70% in assay [19] and 28% in assay [20].

In the case of `NC(=O)c1sc(-n2cnc3ccccc32)cc1OCc1ccccc1F` [GSK1024306], the “%Inh” value in assay [1] stood at 6%; in assay [2] it was 2%; in assay [3], 3%; in assay [4] it was 0%; in assay [5], 0%; in assay [6] it was 11%. The “%Inh” value in [7] is on record as 22%; in [8], 32%; in assay [9] it was 0%; in assay [10], 0%; in [11], 0%; in assay [12] it was 0%. Moreover, the “%Inh” value was 0% in [13]; 0% in assay [14]; 0% in [15]; 0% in assay [16]; 0% in assay [17]; 20% in assay [18]. The “%Inh” value in [19] and in assay [20] was 1% throughout.

As to `Cn1ccc2ncnc(Oc3ccc(NC(=O)Nc4cccnc4)c(Cl)c3)c21`, the “%Inh” value in assay [1] was determined as 0%; in [2], 0%; in assay [3] it was 0%; in [4], 1%; in assay [5], 0%; in [6] it was 14%. Besides, the “%Inh” value in assay [7] stood at 0%; in [8], 0%; in assay [9], 0%; in [10], 0%; in assay [11] it was 9%; in [12] it was 0%. Further, the “%Inh” value in assay [13] came to 0%; in [14], 8%; in assay [15], 0%; in [16], 3%; in [17] it was 0%; in assay [18] it was 0%. For the same molecule, the “%Inh” value stood at 0% in [19] and 7% in assay [20].

Regarding `CC(C)N1CCC(n2cnc(-c3ccc(F)cc3)c2-c2ccnc(N)n2)CC1` [SB-223132], the “%Inh” value came to 9% in [1]; 19% in [2]; 0% in assay [3]; 0% in assay [4]; 7% in assay [5]; 0% in assay [6]. Moreover, the “%Inh” value in assay [7] was 9%; in assay [8], 0%; in assay [9], 11%; in assay [10], 0%; in assay [11] it was 33%; in [12] it was 0%. The “%Inh” value in [13] is on record as 3%; in [14], 8%; in [15], 0%; in [16] it was 0%; in assay [17], 0%; in assay [18], 0%. The figures for the “%Inh” value in assay [19] and in assay [20] were 49% and 0%, respectively.

Regarding `OCCOCCn1ccc2ncnc(Nc3ccc(Oc4cccc(Cl)c4)c(Cl)c3)c21`, the “%Inh” value was 0% in assay [1]; 0% in assay [2]; 0% in [3]; 0% in assay [4]; 30% in assay [5]; 0% in [6]. Also, the “%Inh” value in assay [7] was 0%; in [8], 0%; in assay [9] it was 0%; in [10], 0%; in assay [11], 10%; in [12], 0%. Besides, the “%Inh” value in assay [13], in assay [14], in assay [15], in assay [16], in [17] and in assay [18] was 0% throughout. Moreover, the “%Inh” value in [19] and in [20] was 0% in each case.

Regarding `COc1ccc(NC(=O)c2ccc(-c3cc(-c4nnc(C)o4)ccc3C)cc2)cc1` [GW595885], the “%Inh” value was found to be 0% in assay [1]; 14% in assay [2]; 16% in [3]; 16% in assay [4]; 12% in [5]; 0% in [6]. In addition, the “%Inh” value in [7] was found to be 16%; in assay [8], 0%; in assay [9] it was 0%; in [10], 0%; in [11], 5%; in [12], 19%. For the same molecule, the “%Inh” value in assay [13] amounted to 4%; in [14], 0%; in [15] it was 0%; in assay [16], 0%; in assay [17], 0%; in [18], 20%. Besides, the figures for the “%Inh” value in assay [19] and in [20] were 10% and 14%, respectively.

Consider `CNc1nccc(-c2c(-c3ccc(F)cc3)ncn2CCCN2CCOCC2)n1` [SB-222516], for which the “%Inh” value in assay [1] was found to be 0%; in assay [2] it was 0%; in [3] it was 0%; in assay [4], 0%; in [5] it was 0%; in assay [6] it was 28%. The “%Inh” value in assay [7] is 0%; in assay [8], 0%; in assay [9], 0%; in [10], 0%; in [11], 17%; in assay [12] it was 2%. For the same molecule, the “%Inh” value in assay [13] is 100%; in assay [14] it was 0%; in assay [15] it was 0%; in assay [16], 0%; in assay [17] it was 47%; in assay [18], 14%. Also, the “%Inh” value in assay [19] is 0%; in [20] it was 27%.

Regarding `Fc1cccc(COc2ccc(Nc3ncnc4nn5ccccc5c34)cc2Cl)c1` [GW689066], the “%Inh” value turned out to be 0% in [1]; 0% in assay [2]; 18% in assay [3]; 0% in assay [4]; 55% in assay [5]; 0% in assay [6]. Besides, the “%Inh” value stood at 0% in [7]; 11% in [8]; 0% in [9]; 0% in [10]; 0% in assay [11]; 0% in assay [12]. For the same molecule, the “%Inh” value in assay [13] is on record as 0%; in [14], 0%; in assay [15] it was 0%; in [16], 4%; in assay [17] it was 0%; in [18], 13%. For the same molecule, the “%Inh” value in assay [19] is reported as 7%; in [20], 3%.

In the case of `C[C@H]1CC[C@@H](C(=O)Nc2ccccc2)CN1c1cc(-c2ccc3c(N)n[nH]c3c2)nc(N)n1` [GSK2283293], the “%Inh” value in [1] was 0%; in [2], 40%; in assay [3], 7%; in [4], 0%; in assay [5] it was 13%; in assay [6] it was 0%. Also, the “%Inh” value in assay [7] is 0%; in assay [8], 0%; in assay [9], 0%; in [10] it was 0%; in assay [11] it was 1%; in assay [12] it was 1%. In addition, the “%Inh” value in assay [13] worked out at 0%; in assay [14] it was 0%; in assay [15], 0%; in assay [16], 7%; in assay [17], 0%; in [18], 12%. Besides, the “%Inh” value in [19] was determined as 0%; in assay [20] it was 11%.

For `Cn1cc(-c2ccc3c(c2)CCN3C(=O)Cc2cccc(C(F)(F)F)c2)c2c(N)ncnc21` [GSK2606414], the “%Inh” value is given as 0% in [1]; 1% in assay [2]; 0% in assay [3]; 7% in assay [4]; 0% in assay [5]; 0% in assay [6]. The “%Inh” value is 18% in assay [7]; 14% in [8]; 0% in assay [9]; 15% in assay [10]; 0% in assay [11]; 7% in assay [12]. Also, the “%Inh” value in assay [13] came to 0%; in assay [14] it was 0%; in assay [15], 11%; in [16], 8%; in assay [17], 0%; in [18], 5%. In addition, the “%Inh” value is reported as 0% in assay [19] and 12% in assay [20].

`CC(C)(C)c1ccc(-n2cnc3c(N)ncnc32)cc1` [SKF-97263]: the “%Inh” value in assay [1] is given as 3%; in assay [2] it was 8%; in assay [3] it was 1%; in [4], 8%; in [5], 0%; in assay [6] it was 0%. For the same molecule, the “%Inh” value worked out at 0% in [7]; 0% in [8]; 0% in assay [9]; 0% in assay [10]; 0% in assay [11]; 19% in assay [12]. Further, the “%Inh” value in assay [13] stood at 10%; in assay [14], 0%; in assay [15], 16%; in assay [16], 14%; in [17] it was 0%; in assay [18], 9%. Besides, the “%Inh” value is given as 26% in assay [19] and 16% in assay [20].
